# How the values were obtained:
# Settings in all cases: concentration: 1 μM, replicates: in singlicate; n = 1
# PAK3 = test system: PAK3
# PAK4 = test system: PAK4
# PAK6 = test system: PAK6
# PAK7 = test system: PAK7
# PCTK1 = test system: T1, PCTK1
# T1 construct: gene CDK16
# PCTK2 = test system: T2, PCTK2
# T2 construct: gene CDK17
# PCTK3 = test system: T3, PCTK3
# T3 construct: gene CDK18
# PDGFRA = test system: PDGFRA
# PDGFRB = test system: PDGFRB
# PDPK1 = test system: PDPK1
# PFTAIRE2 = test system: PFTAIRE2
# PFTK1 = test system: T4, PFTK1
# T4 construct: gene CDK14
# PHKG1 = test system: PHKG1
# PHKG2 = test system: PHKG2
# PIK3C2B = test system: PIK3C2B
# PIK3C2G = test system: PIK3C2G
# PIK3CA = test system: PIK3CA
# PIK3CB = test system: PIK3CB
# PIK3CD = test system: PIK3CD
# PIK3CG = test system: PIK3CG
# 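Note: KINOMEscan kinase panel screen.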
SMILES,%Inh (PAK3),%Inh (PAK4),%Inh (PAK6),%Inh (PAK7),%Inh (PCTK1),%Inh (PCTK2),%Inh (PCTK3),%Inh (PDGFRA),%Inh (PDGFRB),%Inh (PDPK1),%Inh (PFTAIRE2),%Inh (PFTK1),%Inh (PHKG1),%Inh (PHKG2),%Inh (PIK3C2B),%Inh (PIK3C2G),%Inh (PIK3CA),%Inh (PIK3CB),%Inh (PIK3CD),%Inh (PIK3CG)
COc1ccc(Nc2nccc(-c3ccc(NC(=O)c4cc5cc(F)ccc5[nH]4)cc3)n2)cc1 [GSK1229496],0%,0%,0%,5%,0%,0%,0%,0%,47%,0%,0%,13%,0%,0%,0%,0%,0%,0%,0%,2%
CC(C)c1cc(-c2ccc3c(N)n[nH]c3c2)nc(N)n1 [GSK2250882],0%,0%,0%,6%,0%,9%,11%,0%,18%,74%,26%,4%,1%,5%,0%,0%,0%,0%,0%,5%
Cc1c(Cn2c(C)c(C)n3c(=O)cc(N4CCOCC4)nc23)cccc1C(F)(F)F [GSK2328680],0%,19%,0%,0%,0%,0%,31%,0%,16%,0%,8%,10%,0%,0%,4%,0%,20%,99.1%,80%,4%
COC(=O)c1cccc(NC(=O)NC2CCN(c3ccnc(Nc4ccc(OC)cc4)n3)C2)c1 (stereo not drawn) [GSK1379746],0%,0%,0%,0%,0%,0%,0%,0%,35%,0%,10%,27%,19%,0%,20%,0%,0%,0%,30%,0%
CC(=O)c1c(C)c2cnc(Nc3ccn(C)n3)nc2n(C2CCCC2)c1=O,0%,0%,0%,0%,0%,0%,100%,0%,0%,0%,0%,0%,0%,2%,0%,0%,0%,0%,18%,61%
Cc1ccc(NC(=O)Nc2ccc(Cl)c(C(F)(F)F)c2)cc1-c1ccc(C(=O)Nc2ccncc2)cc1 [GSK1398470],22%,0%,0%,2%,0%,6%,14%,19%,97.5%,26%,21%,0%,23%,4%,0%,2%,9%,0%,0%,10%
COc1ccc(Nc2nccc(N3CCC(NC(=O)c4cc5ccccc5s4)C3)n2)cc1 (stereo not drawn) [GSK1379738],0%,0%,2%,0%,15%,0%,0%,0%,26%,0%,16%,4%,0%,0%,0%,0%,0%,0%,0%,0%
CS(=O)(=O)CCNCc1nc(-c2ccc3ncnc(Nc4ccc(OCc5ccccc5)c(Cl)c4)c3c2)cs1.Cl [GW582764],24%,0%,0%,0%,6%,0%,17%,0%,8%,0%,7%,3%,0%,0%,0%,0%,0%,0%,0%,0%
COc1ccc(CSc2nnc(-c3ccc4c(c3)CCO4)o2)cc1,0%,0%,0%,0%,0%,5%,0%,0%,0%,0%,0%,0%,0%,25%,0%,0%,0%,0%,0%,0%
COC(=O)C(Cc1ccccc1)NC(=O)NC1CCN(c2ccnc(Nc3ccc(F)cc3)n2)C1 (stereo not drawn) [GSK1379714],16%,0%,0%,7%,5%,9%,0%,7%,23%,4%,14%,0%,2%,0%,0%,73%,0%,0%,27%,1%
Cc1ccc(-c2nc(Nc3ccncc3)c3ccccc3n2)s1 [GSK189015],6%,4%,8%,0%,7%,0%,30%,0%,22%,26%,22%,28%,9%,0%,0%,0%,0%,0%,0%,0%
Nc1cccc(-c2ccc3c(N)n[nH]c3c2)n1 [GSK2192730],0%,0%,8%,7%,4%,20%,3%,2%,18%,0%,20%,0%,0%,6%,5%,0%,18%,0%,0%,15%
O=c1cc(N2CCOCC2)nc2n(Cc3ccccc3F)ccn12 [GSK2297428],24%,0%,0%,9%,0%,0%,0%,0%,8%,0%,0%,23%,0%,0%,2%,0%,6%,94.5%,32%,24%
COc1cccc(C2=C(Nc3cc(Cl)c(O)c(Cl)c3)C(=O)NC2=O)c1 [SB-390767],100%,0%,0%,0%,2%,0%,0%,0%,0%,0%,8%,0%,0%,0%,0%,0%,0%,0%,0%,0%
Nc1nccc(-c2c(-c3ccc(F)cc3)ncn2C2CCN(Cc3ccccc3)CC2)n1 [SB-219980],5%,0%,0%,0%,3%,0%,0%,22%,20%,0%,5%,0%,1%,0%,17%,52%,0%,4%,35%,7%
NS(=O)(=O)c1cccc(N/C=C2\C(=O)Nc3ccc(S(=O)(=O)Cc4c(Cl)cccc4Cl)cc32)c1 [GSK398099],0%,0%,5%,4%,6%,0%,21%,0%,20%,0%,26%,5%,0%,0%,4%,0%,16%,0%,0%,41%
Cc1ccc(NC(=O)Nc2ccccc2F)cc1-c1ccc(C(=O)Nc2ccncc2)cc1 [GSK1398477],27%,0%,5%,11%,4%,12%,46%,50%,100%,19%,28%,25%,23%,4%,0%,0%,0%,0%,0%,0%
COc1ccc(Nc2nccc(N3CCC(NC(=O)C(C)c4ccc(Cl)cc4)CC3)n2)cc1 (stereo not drawn) [GSK1379812],47%,2%,0%,22%,100%,0%,15%,0%,27%,7%,8%,5%,0%,16%,15%,0%,21%,22%,0%,12%
COc1nccc(-c2c(-c3ccc(F)cc3)ncn2CCCN2CCOCC2)n1 [SB-282852],0%,0%,9%,7%,6%,0%,0%,17%,0%,0%,0%,0%,13%,0%,8%,8%,0%,0%,0%,37%
Cc1ccc(NC(=O)c2ccc(Cl)cc2)cc1-c1ccc(C(=O)Nc2ccncc2)cc1 [GSK1398467],19%,0%,0%,65%,0%,0%,0%,66%,100%,0%,0%,0%,0%,16%,0%,0%,0%,0%,0%,0%
COC(=O)C(NC(=O)NC1CCN(c2ccnc(Nc3ccc(F)cc3)n2)C1)c1ccccc1 (stereo not drawn) [GSK1379712],0%,0%,0%,2%,0%,14%,24%,14%,38%,0%,14%,17%,0%,0%,14%,0%,1%,5%,23%,9%
